Laboratory results taken from article PMC4336329 (PLoS ONE, 2015).
The campaign covered roughly 310,000 compounds. About 14,000 (4.5%) showed an effect of 50% or more. The effect is printed as a negative number. Only a selection was taken, and strong results are over-represented in it overall.

These compounds were tested against human ether-à-go-go-related gene (hERG) potassium channel (human, UniProt Q12809) (assay: primary screen, population patch clamp on CHO cells stably expressing hERG; higher = less effect of the substance).
Chain of human ether-à-go-go-related gene (hERG) potassium channel (Q12809 whole entry, looked up): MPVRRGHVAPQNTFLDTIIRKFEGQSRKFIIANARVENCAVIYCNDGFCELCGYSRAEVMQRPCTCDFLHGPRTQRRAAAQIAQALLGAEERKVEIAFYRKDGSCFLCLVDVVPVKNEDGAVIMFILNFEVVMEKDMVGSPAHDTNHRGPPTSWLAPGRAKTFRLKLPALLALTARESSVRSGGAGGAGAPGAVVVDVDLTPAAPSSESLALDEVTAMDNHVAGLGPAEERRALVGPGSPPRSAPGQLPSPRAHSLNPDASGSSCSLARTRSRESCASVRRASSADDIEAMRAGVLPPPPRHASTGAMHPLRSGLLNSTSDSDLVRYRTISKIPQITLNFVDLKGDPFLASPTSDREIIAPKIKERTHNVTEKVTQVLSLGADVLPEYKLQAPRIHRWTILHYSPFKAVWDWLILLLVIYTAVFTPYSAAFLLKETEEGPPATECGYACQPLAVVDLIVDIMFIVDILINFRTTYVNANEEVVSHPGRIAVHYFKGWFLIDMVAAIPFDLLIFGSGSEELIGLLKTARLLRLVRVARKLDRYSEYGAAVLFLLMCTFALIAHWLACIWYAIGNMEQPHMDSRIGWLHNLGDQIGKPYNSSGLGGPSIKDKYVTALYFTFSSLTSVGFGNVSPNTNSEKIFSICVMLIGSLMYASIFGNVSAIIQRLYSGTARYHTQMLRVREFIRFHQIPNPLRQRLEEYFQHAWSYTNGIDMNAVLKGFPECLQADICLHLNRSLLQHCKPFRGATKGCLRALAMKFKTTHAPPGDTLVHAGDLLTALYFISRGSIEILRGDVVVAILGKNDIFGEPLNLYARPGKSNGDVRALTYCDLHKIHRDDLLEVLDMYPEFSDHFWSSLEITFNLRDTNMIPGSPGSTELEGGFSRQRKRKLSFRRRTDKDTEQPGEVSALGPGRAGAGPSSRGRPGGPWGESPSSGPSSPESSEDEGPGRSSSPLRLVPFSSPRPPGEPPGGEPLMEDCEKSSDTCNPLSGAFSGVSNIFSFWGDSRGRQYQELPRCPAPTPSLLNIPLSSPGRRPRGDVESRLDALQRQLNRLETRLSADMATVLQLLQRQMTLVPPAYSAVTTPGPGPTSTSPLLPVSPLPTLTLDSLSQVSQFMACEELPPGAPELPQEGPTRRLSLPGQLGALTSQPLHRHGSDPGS
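Also: peak tail current of the secondary pulse compared with the same well before compound.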

| Compound | hERG current change (%, negative = inhibition) at 10uM |
| --- | --- |
| O=C1CC2(CCCC2)Oc2ccc(F)cc21 | -8.58% |
| CCOc1cc(NS(=O)(=O)c2ccc(NC(C)=O)cc2)c(OCC)cc1NC(=O)C(C)C | 10.3% |
| CC1(C)CC(=O)C2=C(C1)NC(=O)NC2c1ccccc1Cl (stereo not shown) | 16.3% |
| CN1C(=O)/C(=C/c2ccc(OCc3ccc(C(=O)O)cc3)c(Cl)c2)NC1=S | 20.4% |
| CC(=O)Nc1ccc(S(=O)(=O)NC2=C(N3CCN(C)CC3)C(=O)c3ccccc3C2=O)cc1 | -0.763% |
| O=C(Nc1nccs1)c1ccc2c(c1)C(=O)N(Cc1cccnc1)C2=O | -4.17% |
| COC(=O)C1CC(=O)N(Cc2ccccc2)C1 (stereo not shown) | 23.4% |
| Cc1ccc2nc3c(cc(C(=O)NCC4CCCO4)c(=N)n3CCCOC(C)C)c(=O)n2c1 (stereo not shown) | -71.8% |
| CN(C)CCCn1c(=O)n(Cc2ccccc2)c(=O)c2c3c(sc21)CCCCC3 | -58.9% |
| Cc1ccc(S(=O)(=O)N(C)C)cc1NC(=S)N1CCc2ccccc21 | 11.5% |
| Cl.N=c1n(CCN2CCCC2)c2ccccc2n1CC(O)c1ccco1 (stereo not shown) | -34% |
| Cl.OCCNc1nc(N2CCN(Cc3ccccc3)CC2)nc2ccccc12 | -68.3% |
| CCCCCc1cc(=O)oc2c(C(CCN3CCCCC3)c3cc(OC)c(OC)c(OC)c3)c(OC)cc(OC)c12 (stereo not shown) | -74.6% |
| CCc1cc(C(=O)Nc2cc(Cl)ccc2N2CCN(C)CC2)sc1C | 3.43% |
| CCC1=NN2C(=N)/C(=C\c3cccn3-c3c(C)cccc3C)C(=O)N=C2S1 | -79.4% |
| O=C(O)c1ccc(NC(=S)N2CCCCC2)cc1 | 19.8% |
| NC(=O)CC(NC(=O)Cc1ccc(Br)cc1)c1ccc(NC2CCN(Cc3ccccc3)CC2)c([N+](=O)[O-])c1 (stereo not shown) | -45.8% |
| Cc1cc(C)c(C#N)c(SCc2ccccc2C)n1 | 17.7% |
| O=C(COC(=O)c1ccccc1Br)Nc1ccccc1F | -21% |
| COc1ccc(C(=O)O)nc1C | 5.78% |
| CSCCC(=O)N1CCC(n2nccc2NC(=O)CCCc2ccccc2)CC1 | -5.8% |
| CCCCC[C@H]1CN(C2CCCCC2)C(=O)[C@@H]1CC(=O)NCc1ccc(OC)cc1 | -67.4% |
| O=c1cc(-c2ccc(O)cc2)oc2ccccc12 | 16.1% |
| O=C(O)c1ccc([N+](=O)[O-])c2c1C(=O)c1ccccc1C2=O | 23.5% |
| CCOC(=O)N1CCN(C(=O)CSc2nnc(CNC(=O)c3ccccc3F)o2)CC1 | 6.37% |
| Cc1ccccc1-c1nc(CS(=O)(=O)CC(=O)NCCN2CCCC2)c(C)o1 | -10.4% |
| CN(C(=O)COC(=O)c1ccc2c(=O)n3c(nc2c1)CCC3)C1CCS(=O)(=O)C1 (stereo not shown) | 10.5% |
| O=C(Nc1cccc(Cl)c1)N(CCCN1CCOCC1)Cc1ccccc1F | -64.5% |

| Compound | hERG current change (%, negative = inhibition) at 10uM |
| --- | --- |
| O=C(CSCc1cccc(F)c1)N1CCN(c2ccccc2)CC1 | -19.2% |
| CCCCC(C(=O)O)C(C)CC(=O)NNC(=O)c1ccco1 (stereo not shown) | 13.2% |
| Cc1ccc(CNC(=O)CNC(=S)N(Cc2ccccc2)Cc2cccnc2)cc1 | -19.8% |
| CCCn1c(NCc2cc(OC)ccc2OC)nc2ccccc21 | -51.3% |
| O=C(COc1ccc(Cl)cc1)NNC(=O)CSc1nncs1 | 8.43% |
| O=C(COc1ccccc1[N+](=O)[O-])N1CCN(S(=O)(=O)c2ccccc2)CC1 | -46.6% |
| COc1ccc(C(=O)CSc2nnc(NC(=O)C3CC(=O)N(c4cccc(OC)c4)C3)s2)cc1 (stereo not shown) | 15.6% |
| Cc1cn(-c2ccc(Br)cc2)[nH]c1=O | 8.3% |
| CCN1CCN(S(=O)(=O)c2ccc(F)c(C(=O)Nc3c(F)cc(F)cc3Br)c2)CC1 | -17.1% |
| O=C(NCCCN1CCN(c2ccccc2F)CC1)Nc1ccccc1[N+](=O)[O-] | -72.1% |
| COc1ccc(-n2nc(C(=O)NCC(=O)N3CCN(c4ccccc4OC)CC3)c3ccccc3c2=O)c(OC)c1 | -18.4% |
| Cc1cccc(C(CC(=O)N2CCCCC2)c2ccccc2)c1O (stereo not shown) | -34.2% |
| CCN1CCN(S(=O)(=O)c2cccc3nsnc23)CC1 | -5.57% |
| CCc1noc(C)c1C(=O)N1CCN(S(=O)(=O)c2cccs2)CC1 | -23.5% |
| CN1CCN(C(=O)c2cccc(S(=O)(=O)N3CCCCC3)c2)CC1 | -7.44% |
| O=C(Nc1ccc(S(=O)(=O)N2CCOCC2)cc1)c1ccc([N+](=O)[O-])o1 | -28.8% |
| COc1ccc(NC(=O)CN2CCN(CC#N)CC2)cc1 | -75.6% |
| Cl.O=c1c(-c2ccccc2)coc2c(CN3CCCCC3)c(O)ccc12 | 14.6% |
| CC(NC(=O)c1ccccc1)c1nnc(SCc2nc3ccccc3c(=O)[nH]2)n1C (stereo not shown) | 14% |
| CCN(CC)S(=O)(=O)c1ccc(S(=O)(=O)N2CCC(C(=O)NC3CCN(Cc4ccccc4)CC3)CC2)cc1 | 14.8% |
| CN1CCN(c2ccc([N+](=O)[O-])cc2/C=N/NC(=O)c2cccc([N+](=O)[O-])c2)CC1 | -54% |
| O=C(CNS(=O)(=O)c1ccccc1)NCC(=O)OCc1ccccc1F | 13.7% |
| CCOC(=O)c1c(NC(=O)CSc2nnc(CN3CCOCC3)n2C)sc2c1CCCC2 | -30% |
| COc1ccc2cc(C(=O)C3CCCN(C(=O)c4ccnn4C)C3)ccc2c1 (stereo not shown) | -41.1% |
| O=C(Nc1cccc(-n2cnnn2)c1)c1cc(Cl)nc(Cl)c1 | -4.24% |
| O=C1CCCC2=C1C(c1cccnc1)Nc1ccccc1N2 (stereo not shown) | 5.41% |
| O=C(NC1CCN(C(=O)c2cccs2)CC1)c1ccccc1 | -19.3% |
